{"source": "PubChem BioAssay AID1159580", "about": "(chemical genetic matrix, 2015)", "assay": "chemical genetic growth profiling, strain panel (AID 1159580);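 also: tested at 20 µM; growth read once vehicle control cultures reached saturation at 30 °C; 1 = growth at the plate median or of vehicle wells; lower values mean less growth of the strain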", "conditions": "growth OD", "note": "Out of some 5,500 compounds screened, about 2,000 (36%) were called active. Not shown: some 18% with an inconclusive outcome. Rule as the data show it: active = normalized growth mostly below about 0.91 (no sharp cut-off); inconclusive = no clear call, values can overlap the other calls; inactive = mostly above about 0.92. Some of the results follow."}
{"smiles": "O=C(O)c1ccccc1-c1c2cc(Br)c(=O)cc-2oc2[c]([Hg])c(O)c(Br)cc12", "values": [{"measurement": "normalized growth", "setting": "S. cerevisiae deletion strains, locus YKL009W, strain mrt4, active compounds read low", "value": "0.924 (inactive)"}, {"measurement": "normalized growth", "setting": "S. cerevisiae deletion strains, locus YKL068W, active compounds read low", "value": "0.565 (active)"}, {"measurement": "normalized growth", "setting": "S. cerevisiae deletion strains, locus YKL085W, strain MDH1 (second series), active compounds read low", "value": "0.0686 (active)"}, {"measurement": "normalized growth", "setting": "S. cerevisiae deletion strains, locus YKL085W, strain MDH1, active compounds read low", "value": "0.0686 (active)"}, {"measurement": "normalized growth", "setting": "S. cerevisiae deletion strains, locus YKL160W, strain elf1, active compounds read low", "value": "0.0872 (active)"}, {"measurement": "normalized growth", "setting": "S. cerevisiae deletion strains, locus YKL190W, strain CNB1, active compounds read low", "value": "0.575 (active)"}, {"measurement": "normalized growth", "setting": "S. cerevisiae deletion strains, locus YKR001C, strain vps1, active compounds read low", "value": "0.101 (active)"}, {"measurement": "normalized growth", "setting": "S. cerevisiae deletion strains, locus YKR026C, strain gcn3, active compounds read low", "value": "1.05 (inactive)"}, {"measurement": "normalized growth", "setting": "S. cerevisiae deletion strains, locus YKR091W, strain srl3, active compounds read low", "value": "1.04 (inactive)"}, {"measurement": "normalized growth", "setting": "S. cerevisiae deletion strains, locus YLL001W, strain dnm1, active compounds read low", "value": "1.03 (inactive)"}, {"measurement": "normalized growth", "setting": "S. cerevisiae deletion strains, locus YLL026W, active compounds read low", "value": "1.04 (inactive)"}, {"measurement": "normalized growth", "setting": "S. cerevisiae deletion strains, locus YLL041C, strain sdh2, active compounds read low", "value": "1.02 (inactive)"}, {"measurement": "normalized growth", "setting": "S. cerevisiae deletion strains, locus YLR027C, strain aat2, active compounds read low", "value": "1.04 (inactive)"}, {"measurement": "normalized growth", "setting": "S. cerevisiae deletion strains, locus YLR039C, strain RIC1, active compounds read low", "value": "0.949 (inactive)"}, {"measurement": "normalized growth", "setting": "S. cerevisiae deletion strains, locus YLR058C, strain SHM2, active compounds read low", "value": "0.992 (inactive)"}, {"measurement": "normalized growth", "setting": "S. cerevisiae deletion strains, locus YLR102C, strain apc9, active compounds read low", "value": "0.081 (active)"}, {"measurement": "normalized growth", "setting": "S. cerevisiae deletion strains, locus YLR113W, strain HOG1, active compounds read low", "value": "0.485 (active)"}, {"measurement": "normalized growth", "setting": "S. cerevisiae deletion strains, locus YLR221C, strain rsa3, active compounds read low", "value": "1 (inactive)"}, {"measurement": "normalized growth", "setting": "S. cerevisiae deletion strains, locus YLR258W, strain gsy2, active compounds read low", "value": "1.04 (inactive)"}, {"measurement": "normalized growth", "setting": "S. cerevisiae deletion strains, locus YLR262C, strain YPT6 (second series), active compounds read low", "value": "1.09 (inactive)"}, {"measurement": "normalized growth", "setting": "S. cerevisiae deletion strains, locus YLR262C, strain YPT6, active compounds read low", "value": "0.68 (inactive)"}, {"measurement": "normalized growth", "setting": "S. cerevisiae deletion strains, locus YLR268W, strain sec22, active compounds read low", "value": "0.106 (active)"}, {"measurement": "normalized growth", "setting": "S. cerevisiae deletion strains, locus YLR320W, strain mms22, active compounds read low", "value": "1.02 (inactive)"}, {"measurement": "normalized growth", "setting": "S. cerevisiae deletion strains, locus YLR330W, strain CHS5, active compounds read low", "value": "0.0829 (active)"}, {"measurement": "normalized growth", "setting": "S. cerevisiae deletion strains, locus YLR342W, strain FKS1 (second series), active compounds read low", "value": "0.132 (active)"}, {"measurement": "normalized growth", "setting": "S. cerevisiae deletion strains, locus YLR342W, strain FKS1, active compounds read low", "value": "1.02 (inactive)"}, {"measurement": "normalized growth", "setting": "S. cerevisiae deletion strains, locus YLR357W, strain rsc2, active compounds read low", "value": "1 (inactive)"}, {"measurement": "normalized growth", "setting": "S. cerevisiae deletion strains, locus YLR370C, strain arc18, active compounds read low", "value": "1.04 (inactive)"}, {"measurement": "normalized growth", "setting": "S. cerevisiae deletion strains, locus YLR371W, strain rom2, active compounds read low", "value": "0.0749 (active)"}, {"measurement": "normalized growth", "setting": "S. cerevisiae deletion strains, locus YLR384C, strain iki3, active compounds read low", "value": "1.02 (inactive)"}, {"measurement": "normalized growth", "setting": "S. cerevisiae deletion strains, locus YLR418C, strain cdc73, active compounds read low", "value": "0.166 (active)"}, {"measurement": "normalized growth", "setting": "S. cerevisiae deletion strains, locus YML016C, strain PPZ1, active compounds read low", "value": "0.0683 (active)"}, {"measurement": "normalized growth", "setting": "S. cerevisiae deletion strains, locus YML032C, strain rad52, active compounds read low", "value": "0.99 (inactive)"}, {"measurement": "normalized growth", "setting": "S. cerevisiae deletion strains, locus YML120C, strain ndi1, active compounds read low", "value": "1.03 (inactive)"}, {"measurement": "normalized growth", "setting": "S. cerevisiae deletion strains, locus YML124C, strain tub3, active compounds read low", "value": "0.779 (active)"}, {"measurement": "normalized growth", "setting": "S. cerevisiae deletion strains, locus YMR058W, strain fet3, active compounds read low", "value": "1.02 (inactive)"}, {"measurement": "normalized growth", "setting": "S. cerevisiae deletion strains, locus YMR078C, strain ctf18, active compounds read low", "value": "0.484 (active)"}, {"measurement": "normalized growth", "setting": "S. cerevisiae deletion strains, locus YMR125W, strain sto1, active compounds read low", "value": "1.02 (inactive)"}, {"measurement": "normalized growth", "setting": "S. cerevisiae deletion strains, locus YMR129W, active compounds read low", "value": "1.04 (inactive)"}, {"measurement": "normalized growth", "setting": "S. cerevisiae deletion strains, locus YMR205C, strain PFK2, active compounds read low", "value": "1.09 (inactive)"}, {"measurement": "normalized growth", "setting": "S. cerevisiae deletion strains, locus YMR223W, strain ubp8, active compounds read low", "value": "0.0739 (active)"}, {"measurement": "normalized growth", "setting": "S. cerevisiae deletion strains, locus YMR231W, strain pep5, active compounds read low", "value": "1.03 (inactive)"}, {"measurement": "normalized growth", "setting": "S. cerevisiae deletion strains, locus YMR263W, strain SAP30, active compounds read low", "value": "0.943 (inactive)"}, {"measurement": "normalized growth", "setting": "S. cerevisiae deletion strains, locus YMR307W, strain GAS1, active compounds read low", "value": "0.228 (active)"}, {"measurement": "normalized growth", "setting": "S. cerevisiae deletion strains, locus YNL067W, strain RPL9B, active compounds read low", "value": "0.814 (active)"}, {"measurement": "normalized growth", "setting": "S. cerevisiae deletion strains, locus YNL071W, strain lat1, active compounds read low", "value": "1.01 (inactive)"}, {"measurement": "normalized growth", "setting": "S. cerevisiae deletion strains, locus YNL128W, strain TEP1, active compounds read low", "value": "0.196 (active)"}, {"measurement": "normalized growth", "setting": "S. cerevisiae deletion strains, locus YNL153C, strain GIM3, active compounds read low", "value": "0.89 (inactive)"}, {"measurement": "normalized growth", "setting": "S. cerevisiae deletion strains, locus YNL183C, strain NPR1, active compounds read low", "value": "0.513 (active)"}, {"measurement": "normalized growth", "setting": "S. cerevisiae deletion strains, locus YNL209W, strain ssb2, active compounds read low", "value": "1.03 (inactive)"}, {"measurement": "normalized growth", "setting": "S. cerevisiae deletion strains, locus YNL233W, strain BNI4, active compounds read low", "value": "0.104 (active)"}, {"measurement": "normalized growth", "setting": "S. cerevisiae deletion strains, locus YNL248C, strain rpa49, active compounds read low", "value": "1.02 (inactive)"}, {"measurement": "normalized growth", "setting": "S. cerevisiae deletion strains, locus YNL250W, strain rad50, active compounds read low", "value": "0.0998 (active)"}, {"measurement": "normalized growth", "setting": "S. cerevisiae deletion strains, locus YNL271C, strain bni1, active compounds read low", "value": "0.0638 (active)"}, {"measurement": "normalized growth", "setting": "S. cerevisiae deletion strains, locus YNL298W, strain CLA4, active compounds read low", "value": "0.062 (active)"}, {"measurement": "normalized growth", "setting": "S. cerevisiae deletion strains, locus YNL307C, strain MCK1, active compounds read low", "value": "0.072 (active)"}, {"measurement": "normalized growth", "setting": "S. cerevisiae deletion strains, locus YNL322C, strain KRE1 (second series), active compounds read low", "value": "1.05 (inactive)"}, {"measurement": "normalized growth", "setting": "S. cerevisiae deletion strains, locus YNL322C, strain KRE1, active compounds read low", "value": "0.914 (active)"}, {"measurement": "normalized growth", "setting": "S. cerevisiae deletion strains, locus YNR049C, strain mso1, active compounds read low", "value": "1.02 (inactive)"}, {"measurement": "normalized growth", "setting": "S. cerevisiae deletion strains, locus YNR052C, strain pop2, active compounds read low", "value": "0.937 (inactive)"}, {"measurement": "normalized growth", "setting": "S. cerevisiae deletion strains, locus YOL006C, strain TOP1, active compounds read low", "value": "0.153 (active)"}, {"measurement": "normalized growth", "setting": "S. cerevisiae deletion strains, locus YOL012C, strain htz1", "value": "0.228 (inactive)"}, {"measurement": "normalized growth", "setting": "S. cerevisiae deletion strains, locus YOL147C, strain pex11, active compounds read low", "value": "0.995 (inactive)"}, {"measurement": "normalized growth", "setting": "S. cerevisiae deletion strains, locus YOR001W, strain rrp6, active compounds read low", "value": "1.04 (inactive)"}, {"measurement": "normalized growth", "setting": "S. cerevisiae deletion strains, locus YOR061W, strain CKA2, active compounds read low", "value": "0.155 (active)"}, {"measurement": "normalized growth", "setting": "S. cerevisiae deletion strains, locus YOR069W, strain VPS5, active compounds read low", "value": "0.494 (active)"}, {"measurement": "normalized growth", "setting": "S. cerevisiae deletion strains, locus YOR070C, strain gyp1, active compounds read low", "value": "1.02 (inactive)"}, {"measurement": "normalized growth", "setting": "S. cerevisiae deletion strains, locus YOR080W, strain dia2, active compounds read low", "value": "1.02 (inactive)"}, {"measurement": "normalized growth", "setting": "S. cerevisiae deletion strains, locus YOR083W, strain WHI5, active compounds read low", "value": "1.03 (inactive)"}, {"measurement": "normalized growth", "setting": "S. cerevisiae deletion strains, locus YOR106W, strain vam3, active compounds read low", "value": "0.952 (inactive)"}, {"measurement": "normalized growth", "setting": "S. cerevisiae deletion strains, locus YOR136W, strain idh2, active compounds read low", "value": "0.0743 (active)"}, {"measurement": "normalized growth", "setting": "S. cerevisiae deletion strains, locus YOR144C, strain elg1, active compounds read low", "value": "1.02 (inactive)"}, {"measurement": "normalized growth", "setting": "S. cerevisiae deletion strains, locus YOR184W, strain ser1, active compounds read low", "value": "0.143 (active)"}, {"measurement": "normalized growth", "setting": "S. cerevisiae deletion strains, locus YOR231W, strain MKK1, active compounds read low", "value": "0.345 (active)"}, {"measurement": "normalized growth", "setting": "S. cerevisiae deletion strains, locus YOR265W, strain rbl2, active compounds read low", "value": "1.04 (inactive)"}, {"measurement": "normalized growth", "setting": "S. cerevisiae deletion strains, locus YOR270C, strain vph1, active compounds read low", "value": "1.31 [resistant] (active)"}, {"measurement": "normalized growth", "setting": "S. cerevisiae deletion strains, locus YOR290C, strain snf2, active compounds read low", "value": "1.07 (inactive)"}, {"measurement": "normalized growth", "setting": "S. cerevisiae deletion strains, locus YOR316C, strain cot1, active compounds read low", "value": "0.0634 (active)"}, {"measurement": "normalized growth", "setting": "S. cerevisiae deletion strains, locus YPL051W, strain arl3, active compounds read low", "value": "1 (inactive)"}, {"measurement": "normalized growth", "setting": "S. cerevisiae deletion strains, locus YPL055C, strain LGE1, active compounds read low", "value": "0.226 (active)"}, {"measurement": "normalized growth", "setting": "S. cerevisiae deletion strains, locus YPL078C, strain atp4, active compounds read low", "value": "1.04 (inactive)"}, {"measurement": "normalized growth", "setting": "S. cerevisiae deletion strains, locus YPL106C, strain sse1, active compounds read low", "value": "0.909 (inactive)"}, {"measurement": "normalized growth", "setting": "S. cerevisiae deletion strains, locus YPL240C, strain hsp82, active compounds read low", "value": "1.03 (inactive)"}, {"measurement": "normalized growth", "setting": "S. cerevisiae deletion strains, locus YPL241C, strain CIN2, active compounds read low", "value": "0.987 (inactive)"}, {"measurement": "normalized growth", "setting": "S. cerevisiae deletion strains, locus YPL256C, strain CLN2, active compounds read low", "value": "0.487 (active)"}, {"measurement": "normalized growth", "setting": "S. cerevisiae deletion strains, locus YPR119W, strain clb2, active compounds read low", "value": "0.0719 (active)"}, {"measurement": "normalized growth", "setting": "S. cerevisiae deletion strains, locus YPR141C, strain kar3, active compounds read low", "value": "0.254 (active)"}, {"measurement": "normalized growth", "setting": "S. cerevisiae deletion strains, locus YPR163C, strain tif3, active compounds read low", "value": "0.0765 (active)"}, {"measurement": "normalized growth", "setting": "S. cerevisiae deletion strains, locus YPR167C, strain met16, active compounds read low", "value": "0.0655 (active)"}, {"measurement": "normalized growth", "setting": "S. cerevisiae deletion strains, strain wtn01, active compounds read low", "value": "0.062 (active)"}, {"measurement": "normalized growth", "setting": "S. cerevisiae strains, strain wild type, active compounds read low", "value": "0.196 (active)"}]}
